Source: PubChem BioAssay AID1508645 (National Center for Advancing Translational Sciences (NCATS), 2021)
Inconclusive results are not listed. A call without a number means that no potency is given here. Calls of active or inactive are those of the source. Calls come from the whole dose curve; as a rule, active = well fitted cell-killing curve with a large enough effect; inconclusive = small, poorly fitted or top-dose-only effect, or effect the other way; inactive = no such curve, though single readings can be large or run the other way.

experiment: Cell viability assay in S16 Pmp22-HiBiT cells; conditions: S16 Schwann Pmp22-HiBiT viability, CellTiter-Glo, 24 h; series mostly up to 27.9 µM
Text: Assay Provider: Jim Inglese Ph.D. National Center for Advancing Translational Science, National Institutes of Health, Rockville, MD CMT is a heterogeneous group of neurological disorders that affect approximately 1 in 2,500 people. In particular, the most common form of CMT, CMT1A is genetically linked to the duplication of the PMP22 gene which leads to Schwann cell overexpression, thus manifesting itself as a typical case of dose-sensitive diseases. To identify small molecule compounds that can mediate the expression of PMP22 we developed a phenotypic assay screening strategy by utilizing genome editing techniques to construct Schwann cell lines containing novel reporter technology to monitor the transcriptional or translational regulation of PMP22. For high sensitivity we use a bioluminescent reporter system embedded in the 3' UTR of the PMP22 gene (S16(c9) Pmp22-F2sN) to identify compounds that inhibit gene expression. […] We can further discriminate the effect of all transcriptionally active molecules on PMP22 translation or stability with an assay that incorporates a short NLuc peptide (HiBiT) at the C-terminus of expressed PMP22 (S16(f8) PMP22-HiBiT) allowing alpha complementation and luminescence detection of membrane-associated PMP22 protein. These assays were screened against the NCATS Sytravon Library Collection. Miniaturization of these assays to 1536-well plate format for quantitative high throughput screening (qHTS) yielded rich data sets immediately from the qHTS assay (S16(c9) Pmp22-F2sN), when compared with data from a cell viability assay (Cell TiterGlo) to identify compounds that decreased the output signals through cellular toxicity to streamline the selection process of actives for subsequent characterization using the HiBiT assay (S16(f8) PMP22-HiBiT).
Cell viability assay in S16 Pmp22-HiBiT cells PROTOCOL TABLE (format as described by Inglese J, Shamu CE and Guy RK. 2007) SEQUENCE No. (e.g., 1, 2, 3, etc.); PARAMETER (e.g., Cells, Incubation, Reagent, etc.); VALUE and DESCRIPTION. 1. Cells. Add 500-1,000 cells in 4 uL in growth media (DMEM High Glucose, No Phenol Red media + 10% heat-inactivated FBS + 1% Pen/Strep supplemented media) per well into Greiner 1536-well white/solid bottom high base, TC-treated plates. 2. Compounds. Library compounds and controls added at 23nL per well, transferred by Pin Tool. 3. Incubation. Incubate plates at 37C, 5% CO2, 95% RH for 24 h. 4. Reagent. Add 3uL CellTiter-Glo per well of Greiner 1536-well plates. 5. Incubation. Incubate plates at room temperature for 15 min., protect from light. 6. Detector. Luminescence measured using CCD-based camera (Viewlux). NOTES (numbers refer to Sequence numbers above; values are from representative experiments) 6. Luminescence Read: Clear filter; Exposure = 1 sec, Gain = High, Speed = Slow, Binning = 2X REFERENCES: 1. Inglese J, Shamu CE and Guy RK, Reporting data from high throughput screening of small molecule libraries, Nature Chemical Biology, 2007, 3(8): 438-441. doi.org/10.1038/nchembio0807-438 2. Yasgar A, Shinn P, Jadhav A, Auld DS, Michael S, Zheng W, Austin CP, Inglese J and Simeonov A, Compound Management for Quantitative High-Throughput Screening. J. Assoc. Lab. Auto., 2008, 13: 79-89. doi: 10.1016/j.jala.2007.12.004

| Structure (SMILES) | Potency |
| --- | --- |
| CCc1ccc(OCC(=O)Nc2cc3oc4ccccc4c3cc2OC)cc1 | inactive |
| COc1ccccc1Nc1c2c(nc3ccc(NC(=O)/C=C/c4cccc(OC)c4OC)cc13)CCCC2 | 16.2 µM (active) |
| COc1ccccc1Nc1nn2c(=O)c3ccc(C(=O)Nc4ccc(F)cc4)cc3nc2s1 | 4.57 µM (active) |
| Cc1ccc(C)c(NC(=O)Cn2c(=O)n(Cc3ccc4c(c3)OCO4)c(=O)c3ccc(C(=O)NC4CCCCC4)cc32)c1 | inactive |
| CCC(=O)C1=C(c2cccc([N+](=O)[O-])c2)N(C(=O)CC)n2c(nnc2C2CCCCC2)S1 | inactive |
| Cc1ccc(NC(=O)N2CCc3cc(S(=O)(=O)N4CCC(C)CC4)ccc32)cc1F | inactive |
| COc1ccc(NC(=O)c2oc3ccccc3c2NC(=O)Cc2ccc(F)cc2)c(OC)c1 | inactive |
| O=C(Cn1c(-c2cccs2)cc2cc(F)ccc21)NCCCN1CCN(c2ccc(F)cc2)CC1 | inactive |
| Cc1cc(NC(=O)C2CCCN(S(=O)(=O)c3cccc4nonc34)C2)ccc1Br (stereo not given) | inactive |
| CCOC(=O)c1ccc(N2C(=O)c3[nH]nc(-c4ccc(C)cc4)c3C2c2ccc(O)c(OCC)c2)cc1 (stereo not given) | inactive |
| COc1ccc(CCNC(=O)Cn2c(-c3cccs3)cc3cc(F)ccc32)cc1OC | inactive |
| COc1ccc(OC)c(NC(=O)CSc2c3c(nc4ccccc24)CCCC3)c1 | 16.2 µM (active) |
| COCCCNC(=O)c1ccc2c(c1)N=C(C)c1c(C)ccc(C)c1S2 | inactive |
| CCC(=O)C1=C(c2cccc([N+](=O)[O-])c2)N(C(=O)CC)n2c(nnc2-c2ccccc2)S1 | inactive |
| CCc1ccccc1Nc1nn2c(=O)c3ccc(C(=O)Nc4cc(C)cc(C)c4)cc3nc2s1 | 6.45 µM (active) |
| O=C(NCCCN1CCN(c2ccc(F)cc2)CC1)c1cc2c(Cl)nc3ccccc3c2s1 | inactive |
| COc1ccc(Br)cc1CC1C(=O)Nc2ccccc21 (stereo not given) | inactive |
| CCC(Sc1nc2ccccc2c2nc(-c3ccccc3)nn12)C(=O)Nc1cccc(OC)c1 (stereo not given) | inactive |
| Cc1c(Cl)cccc1NC(=O)c1oc2ccc(S(=O)(=O)N3CCC4(CC3)OCCO4)cc2c1C | inactive |
| CCOC(=O)c1c(NC(=O)c2nc(S(C)(=O)=O)ncc2Cl)sc(C(C)=O)c1C | 6.45 µM (active) |

| Structure (SMILES) | Potency |
| --- | --- |
| Cc1cc(C)c(NC(=O)Cn2c(=O)n(Cc3ccco3)c(=O)c3ccc(C(=O)NC4CCCC4)cc32)c(C)c1 | inactive |
| Cc1cccc(CS(=O)(=O)c2ncc(Cl)c(C(=O)Nc3nc4ccc(F)cc4s3)n2)c1 | 6.45 µM (active) |
| COc1cccc(-n2c(SCC(=O)c3ccc(Cl)cc3)nc3c([nH]c4ccccc43)c2=O)c1 | inactive |
| Cc1ccc(CNC(=O)c2ccc(Nc3nc4ccccc4n4nnnc34)cc2)cc1 | inactive |
| Cc1ccc(OCC(=O)Nc2ccc3nc(SCC(=O)N4CCc5ccccc54)sc3c2)cc1 | inactive |
| CCOC(=O)c1cc2c(=O)n3ccccc3nc2n(Cc2ccco2)c1=NC(=O)c1cc(C)cc(C)c1 | inactive |
| COc1ccc(NC(=O)c2nc(S(=O)(=O)Cc3ccc(C)cc3)ncc2Cl)cc1 | 8.13 µM (active) |
| COc1ccc(Nc2nc3c(S(=O)(=O)c4ccccc4)nnn3c3ccc(Cl)cc23)cc1 | inactive |
| Cc1ccc(NC(=O)CSc2nc3ccc(NC(=O)COc4ccc(C)cc4)cc3s2)cc1 | inactive |
| Cc1cccc(Nc2c3c(nc4nncn24)CCC3)c1C | inactive |
| COc1ccccc1CNC(=O)CSc1nnc(C)c2c(C)n(-c3ccccc3)nc12 | inactive |
| CCCn1c(=N)c(C(=O)NC(C)c2ccccc2)cc2c(=O)n3ccccc3nc21 (stereo not given) | inactive |
| Cc1ccc(S(=O)(=O)c2nnn3c2nc(NC2CCCCCC2)c2sccc23)cc1C | inactive |
| CCc1ccc(C(=O)c2cn(CC(=O)Nc3cc(OC)cc(OC)c3)c3ccc(CC)cc3c2=O)cc1 | inactive |
| CCC(=O)N1CCc2cc(S(=O)(=O)CCC(=O)Nc3ccc(Cl)c(C(F)(F)F)c3)ccc21 | inactive |
| COCCCNC(=O)c1ccc(-n2c(-c3ccccc3)cc3c2CCC(C)C3)cc1 (stereo not given) | inactive |
| O=C(CSc1nc2c([nH]c3ccccc32)c(=O)n1-c1cccc(Cl)c1)c1ccccc1 | inactive |
| O=S(=O)(NCC(c1ccco1)S(=O)(=O)c1cccs1)c1ccc(Cl)cc1 (stereo not given) | inactive |
| COC(=O)c1c(-c2ccc(Cl)cc2)noc1N1CCN(c2ccccc2OC)CC1 | inactive |
| Cc1ccc(CNC(=O)c2nc(S(=O)(=O)Cc3ccc(C)cc3)ncc2Cl)cc1 | inactive |
